Results from PubChem BioAssay (NCATS).
Results filed as inconclusive are left out. Active and inactive are the calls of the source. Calls follow the shape of the dose curve; as a rule, active = well fitted inhibition curve with a large enough effect; inconclusive = small, poorly fitted or top-dose-only effect; inactive = flat fitted curve, though single readings scatter. Bridge positions count the residues as written; N and C are the ends. Peptide text beside a SMILES is read from it.

target: Luciferin 4-monooxygenase (Photinus pyralis) (UniProt P08659); test: Biochemical firefly luciferase enzyme assay for NPC (AID 624030);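 also: purified P. pyralis luciferase at 10 nM with luciferin and ATP substrate; nearly all actives have a fitted effect of over 70% in size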; settings: purified P. pyralis luciferase, luminescence, 5 min; series mostly up to 58.6 µM
Sequence (P08659 whole entry, looked up): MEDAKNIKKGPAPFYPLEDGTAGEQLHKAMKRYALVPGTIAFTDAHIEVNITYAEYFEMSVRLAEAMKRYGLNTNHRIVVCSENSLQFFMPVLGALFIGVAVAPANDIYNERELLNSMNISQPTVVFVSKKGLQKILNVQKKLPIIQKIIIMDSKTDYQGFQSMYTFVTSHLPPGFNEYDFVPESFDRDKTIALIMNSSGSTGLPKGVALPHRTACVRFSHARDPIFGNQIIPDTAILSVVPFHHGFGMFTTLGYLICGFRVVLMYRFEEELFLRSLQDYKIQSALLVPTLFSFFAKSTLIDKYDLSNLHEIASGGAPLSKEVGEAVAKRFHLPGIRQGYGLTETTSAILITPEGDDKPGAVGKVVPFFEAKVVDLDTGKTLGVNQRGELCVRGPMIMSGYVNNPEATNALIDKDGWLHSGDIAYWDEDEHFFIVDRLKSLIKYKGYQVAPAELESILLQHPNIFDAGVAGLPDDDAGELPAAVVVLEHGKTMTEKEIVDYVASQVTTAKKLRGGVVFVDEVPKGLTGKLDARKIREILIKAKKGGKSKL
Procedure, shortened: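 Counter-screen for direct inhibition of the luciferase enzyme by approved-drug library compounds, run at 10 nM enzyme in 50 mM Tris acetate (final). Luminescence was read within 5 min of enzyme-buffer addition and normalized to PTC124 versus DMSO (0%).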

Potency, inactive:
O=C1O[C@H]2[C@@H](OC(O)[C@@H]2O)[C@H]1O (some centres undefined)
CCC(=O)Oc1ccc2c(c1)CCC1C2CC[C@]2(C)C(OC(=O)CC)CCC12 (some centres undefined)
O=C(O)/C=C(/CC(=O)O)C(=O)O
CCCCCCCC(=O)CC[C@H]1[C@@H](C/C=C/CCCC(=O)OC(C)C)[C@@H](O)C[C@H]1O
CC1(C)SC2C(NC(=O)C(c3ccccc3)S(=O)(=O)O)C(=O)N2C1C(=O)O (centres undefined)
C/C(=C(/CCOC(=O)c1ccccc1)SS/C(CCOC(=O)c1ccccc1)=C(\C)N(C=O)Cc1cnc(C)nc1N)N(C=O)Cc1cnc(C)nc1N
COC1=C(C(=O)O)N2C(=O)[C@@H](NC(=O)C(N)C3C=CCC=C3)[C@H]2SC1 (some centres undefined)
C=C1/C(=C\C=C2/CCC[C@@]3(C)[C@@H]([C@H](C)OCCC(C)(C)O)CC[C@@H]23)C[C@@H](O)C[C@@H]1O
CC(=O)SC1CC2=CC(=O)CCC2(C)C2CCC3(C)C(CCC34CCC(=O)O4)C12 (centres undefined)
C[N+]1(C)CCN(C[C@@](O)(c2ccccc2)C2CCCCC2)CC1
CCN(CCO)CCn1c(Cc2ccccc2)nc2c1c(=O)n(C)c(=O)n2C
CC(=O)C1(O)CCC2C3CC(C)C4=CC(=O)CCC4(C)C3CCC21C (centres undefined)
CSCC[C@H](NC(=O)[C@@H](Cc1ccc(O[S+](=O)([O-])O)cc1)NC(=O)[C@H](N)CC(=O)O)C(=O)NCC(=O)N[C@@H](Cc1c[nH]c2ccccc12)C(=O)N[C@H](CCSC)C(=O)N[C@H](CC(=O)O)C(=O)N[C@@H](Cc1ccccc1)C(N)=O
CCCCC(=O)OCC(=O)[C@H]1[C@H](C)C[C@@H]2[C@@H]3C[C@@H](F)C4=CC(=O)C=C[C@]4(C)[C@@]3(F)[C@@H](O)C[C@@]21C
CC(=O)O[C@]1(C(=O)CO)[C@@H](C)C[C@H]2[C@@H]3CCC4=CC(=O)C=C[C@]4(C)[C@@]3(F)[C@@H](O)C[C@]21C
O=S(=O)(O)OCC1OC(COS(=O)(=O)O)(C2(OS(=O)(=O)O)OC(CO)C(OS(=O)(=O)O)C(OS(=O)(=O)O)C2OS(=O)(=O)O)C(OS(=O)(=O)O)C1OS(=O)(=O)O (centres undefined)
C/C=C1\NC(=O)[C@H]2CSSCC/C=C\[C@H](CC(=O)N[C@H](C(C)C)C(=O)N2)OC(=O)C(C(C)C)NC1=O (some centres undefined)
CCC[C@H]1C[C@H](C(=O)NC(C(C)Cl)C2O[C@@H](SC)C(OP(=O)(O)O)[C@@H](O)[C@@H]2O)N(C)C1 (some centres undefined)
COc1cc2c(c(OC)c1OC)-c1c(cc3c(c1OC)OCO3)CC(C)C(C)(O)C2 (centres undefined)
CC/C=C(/C(=O)N[C@@H]1C(=O)N2C(C(=O)OCOC(=O)C(C)(C)C)=C(COC(N)=O)CS[C@H]12)c1csc(N)n1
CN[C@H](CC(C)C)C(=O)N[C@H]1C(=O)N[C@@H](CC(N)=O)C(=O)N[C@H]2C(=O)N[C@H]3C(=O)N[C@H](C(=O)N[C@H](C(=O)O)c4cc(O)cc(O)c4-c4cc3ccc4O)[C@H](O)c3ccc(c(Cl)c3)Oc3cc2cc(c3O[C@@H]2OC(CO)[C@@H](O)[C@H](O)[C@H]2O[C@H]2C[C@](C)(N)[C@H](O)[C@H](C)O2)Oc2ccc(cc2Cl)[C@H]1O (some centres undefined)
O=C1OC2C(O)C(O)OC2C1O (centres undefined)
O=C(CO)C(O)C(O)C(O)CO (centres undefined)
CC(=O)OCC(=O)C1(O)CCC2C3CCC4=CC(=O)CCC4(C)C3(F)C(O)CC21C (centres undefined)
Cc1ccccc1C(=O)N1CC/C(=N/OS(=O)(=O)O)c2ccc(Cl)cc21
NCCCCC(NC(=O)C1CCCN1C(=O)C1CSSCC(N)C(=O)NC(Cc2ccccc2)C(=O)NC(Cc2ccccc2)C(=O)NC(CCC(N)=O)C(=O)NC(CC(N)=O)C(=O)N1)C(=O)NCC(N)=O (centres undefined) (H-CFFQNCPKG-NH2; disulfide 1-6; configuration not given here)
CC(CSC(=O)c1ccccc1)C(=O)N1CC(Sc2ccccc2)CC1C(=O)O (centres undefined)
CC(=O)OCC(=O)[C@@]1(O)[C@H](C)C[C@H]2C3C[C@H](F)C4=CC(=O)C=CC4(C)C3[C@@H](O)CC21C (some centres undefined)
C[C@@H]1O[C@@]2(CS1)CN1CCC2CC1
